Records with an inconclusive call do not appear. A number with no mark means an inactive call. The call rests on the fitted dose curve; in most records, active means well fitted activation curve with a large enough effect; inconclusive means small, poorly fitted or top-dose-only effect; inactive means flat fitted curve, though single readings scatter.
assay: Primary redox qHTS assay for identification of artifact compounds. (AID 1845223); details: Amplex Red/HRP redox cycling with DTT, fluorescence; series mostly up to 53.8 µM; redox activity (% of DA3003): at the top concentration
Description: PI: Alexander Tropsha Ph.D.
UNC Eshelman School of Pharmacy
University of North Carolina, Chapel Hill, North Carolina
Hits from high-throughput screening (HTS) of chemical libraries are often false positives due to their interference with the assay detection technology. In response to this problem, we generated the largest publicly available library of chemical liabilities and developed a free webtool to predict HTS artifacts, both of which are described herein. More specifically, we generated, curated, and integrated HTS datasets for thiol reactivity, redox activity, and luciferase (firefly and nano) activity. Using these curated datasets, we developed and validated several Quantitative Structure-Interference Relationship (QSIR) models to predict nuisance behavior. […] These models were employed for virtual profiling of the National Center for Advancing Translational Science's (NCATS) in-house library, and 256 compounds for each assay were selected for the experimental validation of nuisance behavior. The BA for these external predictions ranged from 58 to 78% for compounds within the applicability domains of the models. […] The models developed in this study, along with aggregation models previously developed by our group (SCAM Detective) were implemented in "Liability Predictor," an online tool which may be used as part of chemical library design or for triaging HTS hits. Both the models and the curated datasets are publicly available at https://liability.mml.unc.edu/.
SEQUENCE No. (e.g., 1, 2, 3, etc.); […] (e.g., Cells, Incubation, Reagent, etc.); VALUE; DESCRIPTION.
1; Reagent; 3 uL; Amplex Red and HRP mixture.
2; Compounds and control; 16 nL; Kalypsis pin tool (Wako USA) equipped with a 1536-well pin head. […]
6; Detection; Fluorescence, ViewLux microplate reader, 525 nm excitation, 598 nm emission.
NOTES (numbers refer to Sequence numbers above)
1. 3 uL of a mixture containing Amplex Red (25 uM final concentration) and horseradish peroxidase (HRP; 250 mU/mL final concentration) in assay buffer (HBSS) was dispensed into all wells of a 1536-well assay plate (solid-bottom black plate; Greiner Bio One, Monroe, NC).
2. A Wako Pin-tool (Wako Automation, Richmond, VA) was used to transfer 16 nL of compounds (consisting of 7-plates in qHTS format, final concentration range 18.3 nM to 114 uM) or control DA3003 (final concentration range 1.22 nM to 40 uM).
3. 15 min. incubation at room temperature protected from light.
4. 1 uL of DTT (prepared fresh; final concentration 250 uM) was dispensed for a final assay volume of 4 uL.
5. Plates were centrifuged (121xg, 15 seconds) and incubated for 30 minutes at room temperature protected from light.
6. Samples were read for fluorescence (Ex/Em = 525(20)/598(25) nm) on a ViewLux CCD imager (PerkinElmer). Data were normalized to DMSO (0% activity) and DA3003 (10 uM final concentration; 100% activity) and the resulting percent inhibition data were fitted to a 4-parameter Hill equation using NCATS in-house software.

SMILES | redox activity (% of DA3003)
COc1cc2c(cc1OC)-c1[nH]nc(Nc3cccc(F)c3)c1C2 | -2.4%
CC(O)/C=C/C1(O)C(C)C(O[C@@H]2O[C@H](CO)[C@@H](O)[C@H](O)[C@H]2O)C(O)CC1(C)C (stereo not given in full) | -13.3% [at 25.6 µM]
FC(F)(F)c1ccc(Nc2nc(-c3c(C(F)(F)F)nc4ccccn34)cs2)cc1 | 2.28%
O=C(NCc1ccc(S(=O)(=O)c2cc(F)cc(F)c2)cc1)c1ccc2nccn2c1 | 4.76%
CC(C)(C)NC(=O)[C@@H](c1cccnc1)N(C(=O)c1ccco1)c1ccc(C(C)(C)C)cc1 | 13.5%
CC1=C(C(=O)O)/C(=C/CO[C@@H]2O[C@H](COC(=O)/C=C/c3ccc(O)cc3)[C@@H](O)[C@H](O)[C@H]2O)C(O)C1 (stereo not given in full) | 17.3% [at 25.6 µM]
C=C(CCC1=C(C)[C@H]2[C@H](CC3[C@@H]4CC=C5C[C@@H](O)C[C@@H](O)[C@]5(C)C4[C@H](O)C[C@@]32C)O1)CO[C@@H]1O[C@H](CO)[C@@H](O)[C@H](O)[C@H]1O (stereo not given in full) | 7.87% [at 25.6 µM]
CC1=C(C(=O)OCc2ccccc2)C(c2ccc(-c3ccccc3)cc2)NC(=O)N1CCCCCC(=O)O (stereo not given) | 16.6%
CC1OC(O[C@H]2CC[C@@]3(C)C(CC[C@]4(C)C3CC=C3C5CC(C)(C)CC[C@]5(C(=O)OC5OC(CO)C(OC6OC(COC7OCC(O)C(O)C7O)C(O)C(O)C6O)C(O)C5O)CC[C@]34C)C2(C)C)C(O)C(O)C1OC1OCC(OC2OCC(O)C(O)C2O)C(O)C1O (stereo not given in full) | 16.2% [at 11.5 µM]
CC1(O)CC(O)C2(O)C=COC(O[C@@H]3O[C@H](CO)[C@@H](O)[C@H](O)[C@H]3O)C12 (stereo not given in full) | 6.87%
C[C@@H]1O[C@@H](O[C@@H]2[C@@H](O[C@@H]3O[C@@H](C)[C@H](O[C@@H]4OC[C@H](O)[C@H](O[C@@H]5OC[C@@H](O)[C@H](O)[C@H]5O)[C@H]4O)[C@@H](O[C@@H]4OC[C@](O)(CO)[C@H]4O)[C@H]3O)[C@H](OC(=O)[C@]34CCC(C)(C)C[C@H]3C3=CCC5[C@@]6(C)C[C@H](O)[C@H](O[C@@H]7O[C@H](CO[C@@H]8OC[C@H](O)[C@H](O)[C@H]8O)[C@@H](O)[C@H](O)[C@H]7O)C(C)(C)C6CC[C@@]5(C)[C@]3(C)C[C@H]4O)OC[C@H]2O)[C@H](O)[C@H](O)[C@H]1O (stereo not given in full) | 6.31% [at 11.5 µM]
CC1(C)CCC2(C(=O)OC3OC(CO)C(O)C(O)C3O)CCC3(C)C(=CCC4C5(C)CCC(OC6OC(C(=O)O)C(OC7OC(CO)C(O)C(O)C7O)C(OC7OC(CO)C(O)C(O)C7O)C6O)C(C)(C)C5CCC43C)C2C1 (stereo not given) | 10.6% [at 11.5 µM]
O=[N+]([O-])c1cccc2[nH]c(CNc3nc(N4CCOCC4)nc4c3ncn4-c3ccsc3)nc12 | 6.64%
Nc1ncnc2c1ncn2CCNCCCCCO | -1.6%
CC(C)C(C(=O)N(C)C(C)C(N)=O)N(C)C(=O)C1CCCN1C(=O)/C=C/C=C/C(O)C(C)O (stereo not given) | -10.8% [at 25.6 µM]
C=C1C(=O)OC2CC(C)=C(C(C)CCCO)C(O)C12 (stereo not given) | -8.6%
COC(=O)CC(C)(O)CC(=O)OCc1ccc(O[C@@H]2O[C@H](CO)[C@@H](O)[C@H](O)[C@H]2O)cc1 (stereo not given in full) | -16.6% [at 25.6 µM]
Cc1nc(C)c(-c2ccc(C3CCC(CC(=O)O)CC3)cc2)nc1C(N)=O (stereo not given) | -2.43%
COC1/C=C/C(C)(O)C(SCC(N)C(=O)O)CC(=O)OC(C)C(C)CC/C=C/1C (stereo not given) | 3.1% [at 25.6 µM]
CC1CC(=O)C2=C(CCC3(O)C(O)c4c(O)cccc4C(=O)C23O)C1 (stereo not given) | -3.16%

SMILES | redox activity (% of DA3003)
C=C(C(=O)O)C1CC2=C(C)CCCC2(C)C[C@@H]1O (stereo not given in full) | 4.28%
C/C1=C\CCC2=C[C@@H](OC2=O)c2c(C)coc2C1 | 12.1%
O=C(O)CCCCCC[C@H]1C(=O)NC(=O)N1CC[C@@H](O)C1CCCCC1 | 3.46%
CC1=CC2/C=C(\C)CC[C@@H](O)[C@@H](O)[C@@H]3O[C@@H]3C(=O)[C@]23C(=O)N[C@@H](CC(C)C)[C@@H]3[C@@H]1C (stereo not given in full) | -1.05% [at 25.6 µM]
CC(C)CC(=O)O[C@@H]1OC=C(CO[C@@H]2O[C@H](CO)[C@@H](O)[C@H](O)[C@H]2O)[C@H]2[C@@H]3O[C@H]3[C@@](O)(CO)[C@@H]12 | -18% [at 25.6 µM]
CC(C)=CCC/C(C)=C/CO[C@@H]1O[C@H](CO)[C@@H](O)[C@H](O)[C@H]1O | -1.57%
CC(CCC1(O)OC2CC3C4CCC5CC(O[C@@H]6O[C@H](CO)[C@@H](O)[C@H](O)[C@H]6O[C@@H]6O[C@@H](C)[C@H](O)[C@@H](O)[C@H]6O)C(O)CC5(C)C4CCC3(C)C2C1C)CO[C@@H]1O[C@H](CO)[C@@H](O)[C@H](O)[C@H]1O (stereo not given in full) | 15.2% [at 11.5 µM]
CC1OC(OC2C(C)OC(OC3C(O)C(CO)OC(O[C@H]4CC[C@@]5(C)C(CC[C@]6(C)C5CC=C5C7[C@@H](C)[C@H](C)CC[C@]7(C(=O)O)CC[C@]56C(=O)O)C4(C)C)C3O)C(O)C2O)C(O)C(O)C1O (stereo not given in full) | -18.3% [at 11.5 µM]
NC(=O)c1cccc(-c2cc(OC(=O)NC3CCCCC3)ccc2O)c1 | -1.33%
COC(=O)CCC(=O)OC[C@]1(C)CCC[C@@]2(C)C3CC[C@]4(C)C=CC3(CCC12)C4 (stereo not given in full) | -15.7% [at 25.6 µM]
C=C(C(=O)O)[C@H]1C[C@]2(C)[C@@H](O)CC[C@]23O[C@H]1C[C@@H]3C | -9.6%
CNC(C)C(=O)NC(C(=O)N1CCCC1c1nc(C(=O)c2ccc(F)cc2)cs1)C1CCCCC1 (stereo not given) | 12.6%
Cc1cc(=O)oc2c(C=O)c(O)ccc12 | 2.72%
CC1=CC(=O)C2C(C)(C)CCC[C@]2(C)[C@H]1CO (stereo not given in full) | 3.92%
COc1ccc(CC2NCCc3c2[nH]c2ccc(C)cc32)cc1OC (stereo not given) | 5.67%
COc1cc(NC(=O)Nc2cccc(CNC(=O)O[C@H]3CCOC3)c2)ccc1-c1cnco1 | 18.9%
Cc1cn(C2C=CC(CO)O2)c(=O)[nH]c1=O (stereo not given) | -1.93%
OC[C@H]1O[C@@H](O[C@H]2[C@H](OCCc3ccccc3)O[C@H](CO)[C@@H](O)[C@@H]2O)[C@H](O)[C@@H](O)[C@@H]1O | -9.91% [at 25.6 µM]
C=C(C(=O)O)C1CCC2(C)CCC(O)C(C)(O)C2C1 (stereo not given) | -10.3%
C=C1C[C@]23C[C@H]1CC[C@H]2[C@@]1(C)CCC[C@@]2(C)C(=O)O[C@@H]([C@@H]3O)[C@@H]12 | 15.1%
